Data as given in PubChem BioAssay (NCATS).
“And” between values parts separate entries of the source, which are not always exact repeats. Identical values can stand only once. Results filed as inconclusive are left out. A number with no mark means an inactive call. The source made the active and inactive calls. Calls follow the shape of the dose curve; as a rule, active = well fitted curve in the direction sought with a large enough effect; inconclusive = small, poorly fitted or top-dose-only effect, or another doubt; inactive = no such curve, though single readings can be large or run the other way. Where a SMILES comes first, the peptide text is derived from it. [ ]: non-standard residue; d: D form. pGlu = O=C1CC[C@@H](C(=O)O)N1; Thz = O=C(O)[C@@H]1CSCN1
% is scaled to controls: 0 for no effect and ±100 for the full control effect; potency is read from the fitted curve at half-maximal effect.

Assay: qHTS Assay for Identifying Gametocytocidal Compounds (AID 743244);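 as to max response: actives lower the fluorescent signal which means gametocytes are killed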
Details: P. falciparum 3D7 stage III-V gametocytes, alamarBlue, 72 h; max response: active compounds read low
In short: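 Fluorescence at Ex 525/Em 598 nm, recorded 24 h after alamarBlue addition, reports residual metabolic activity of 3D7 gametocytes (stages III–V) following 72 h compound exposure at 37 °C, 5% CO2.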
With `Nc1ccc([N+](=O)[O-])cc1O` the max response was -2.68%. For `CC1(C)[C@@H](O[C@H]2O[C@H](C(=O)O)[C@@H](O)[C@H](O)[C@H]2O[C@@H]2O[C@H](C(=O)O)[C@@H](O)[C@H](O)[C@H]2O)CC[C@]2(C)[C@H]3C(=O)C=C4[C@@H]5C[C@@](C)(C(=O)O)CC[C@]5(C)CC[C@@]4(C)[C@]3(C)CC[C@@H]12`, the max response was 1.42% and -3.92%. Work on `NC(=O)C(c1ccccc1)(c1ccccc1)[C@@H]1CCN(CCc2ccc3c(c2)CCO3)C1` yielded a max response of -5.51%. In the case of `COC(=O)C1=C(C)NC(C)=C(C(=O)OCC(C)=O)C1c1ccccc1[N+](=O)[O-]` (configuration not stated), the max response was 14.8%. Work on `Nc1c(CC(=O)O)cccc1C(=O)c1ccc(Br)cc1` yielded a max response of 4.37%. Compound `CCCC(=O)OC[C@@H](OC(=O)CCC)[C@@H](OC(=O)CCC)[C@H](Cn1c2nc(=O)[nH]c(=O)c-2nc2cc(C)c(C)cc21)OC(=O)CCC` has a max response of 3.76%. In the case of `O=C(CCN1CCN(CCO)CC1)N1c2ccccc2Sc2ccc(C(F)(F)F)cc21`, the max response was -4.95%. In the case of `O=c1[nH]c2ccccc2n1CCCN1CCN(C(c2ccccc2)c2ccccc2)CC1`, the max response was 14.5%. With `Cc1ccc(O)c(-n2nc3ccccc3n2)c1` the max response was -7.72%. In the case of `Cc1onc(-c2c(F)cccc2Cl)c1C(=O)N[C@@H]1C(=O)N2[C@@H]1SC(C)(C)[C@@H]2C(=O)O`, the max response was 16.8% and -3.16%. With `CN(C)[C@@H]1C(=O)C(C(=O)NCN2CCCC2)=C(O)[C@@]2(O)C(=O)C3=C(O)c4c(O)cccc4[C@@](C)(O)C3C[C@@H]12` (some centres not stated) the max response was 6.22% and 1.93%. For `COc1cc2c3cc1Oc1cc(ccc1O)C[C@@H]1c4c(cc(OC)c(O)c4Oc4ccc(cc4)C[C@@H]3N(C)CC2)CC[N+]1(C)C`, the max response was 1.34%. With `CC(C(=O)O)c1ccc(C(=O)c2cccs2)cc1` (configuration not stated) the max response was 13.3%. For `CC1(C)C[C@@H]1C(=O)N/C(=C\CCCCSC[C@H](N)C(=O)O)C(=O)O`, the max response was 3.26% and 5.48%. Compound `O=C(O)Cc1cccc(-c2cc(CCCCCCc3ccc(O[C@H]4O[C@H](CO)[C@@H](O)[C@H](O)[C@@H]4O)c(-c4cccc(CC(=O)O)c4)c3)ccc2O[C@H]2O[C@H](CO)[C@@H](O)[C@H](O)[C@@H]2O)c1` has a max response of 36.1%. With `CC[C@@H](C)[C@H]1O[C@]2(CC[C@H]1C)C[C@@H]1C[C@@H](CC=C(C)[C@@H](O[C@H]3C[C@H](OC)[C@@H](O[C@H]4C[C@H](OC)[C@@H](O)[C@H](C)O4)[C@H](C)O3)[C@@H](C)C=CC=C3CO[C@@H]4[C@H](O)C(C)=C[C@@H](C(=O)O1)[C@]34O)O2` the Potency was 2640 nM (active). For `[O-][n+]1ccccc1SSc1cccc[n+]1[O-]`, the Potency was 148 nM (active). With `CC(=O)SCC(CC(=O)c1ccc(C)cc1)C(=O)O` (configuration not stated) the max response was 17.7%. `O=C1CC[C@@H](C(=O)N2CSC[C@H]2C(=O)O)N1` ([pGlu]-[Thz]-OH) showed a max response of 5.51%. In the case of `CC1(C)[C@@H](O)CC[C@]2(C)[C@H]3C(=O)C=C4[C@@H]5C[C@@](C)(C(=O)O)CC[C@]5(C)CC[C@@]4(C)[C@]3(C)CC[C@@H]12`, the max response was 6.32% and -6.89%. `CN1CCN(c2cc3c(nn2)Oc2ccccc2N3C)CC1` gave a max response of -7.02%. Compound `c1ccc(CCNc2nc(-c3ccccc3)cs2)cc1` has a max response of -4.46%. In the case of `COc1cc(/C=C/C(=O)N2CCN(CC(=O)N3CCCC3)CC2)cc(OC)c1OC`, the max response was -1.2%. Compound `COC(=O)[C@H]1[C@H]2C[C@@H]3c4[nH]c5cc(OC)ccc5c4CCN3C[C@H]2C[C@@H](OC(=O)/C=C/c2cc(OC)c(OC)c(OC)c2)[C@@H]1OC` has a max response of -0.068%. Compound `CCCCCCCCCCCC(=O)[O][Sn]([CH2]CCC)([CH2]CCC)[O]C(=O)CCCCCCCCCCC` has a max response of -1.72%. `CC(=O)O[C@H]1C[C@@]2(C)[C@@H](C[C@@H](O)[C@H]3[C@@]4(C)CC[C@@H](O)[C@@H](C)[C@@H]4CC[C@@]32C)/C1=C(\CCC=C(C)C)C(=O)O` gave a max response of -4.85%. In the case of `C[S+](CC[C@H](N)C(=O)O)C[C@H]1O[C@@H](n2cnc3c(N)ncnc32)[C@H](O)[C@@H]1O` (some centres not stated), the max response was 6.19% and -10.1%.
